The list is not random: actives were taken first. Their share in the collection is about 2.1%.
APP transl inh: APP translation inhibition. inhibition, % at 2 µM. SH-SY5Y APP 5'UTR-luciferase reporter, luminescence. 190,000 compounds, 0.82% hits;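 active = inhibition above a set limit, derived from the sample mean plus 3 SD, cut at about 45% in these data; inconclusive = one replicate passes the limit while the other fails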
Ba/F3 V617F tox: reduce viability of Ba/F3 cells dependent on JAK2V617F; 220,000 compounds, 1.1% hits; Ba/F3 EpoR-JAK2V617F viability, ATP luminescence; inhibition, % at 5.6 µM;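 active = inhibition above the campaign mean plus 3 SD over all tested compounds, cut at about 24% in these data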;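 note: cytokine-independent growth of Ba/F3 cells driven by EpoR plus mutant JAK2; 0% = DMSO-treated cells and 100% = JAK inhibitor I control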
IEC-6 cytotox: counter-screen for KLF5 inhibitors: cytotoxicity in IEC-6 cells; 290,000 compounds, 0.78% hits; AID 1825; inhibition, % at 5 µM; IEC-6 cytotoxicity, luminescence viability; in the data active = inhibition above about 22%;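 note: 0% = plate median of test compound wells and 100% = cytotoxic reference compound wells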
KLF5 inhibitor: suppresses KLF5 promoter-driven expression | DLD-1 KLF5 promoter-luciferase reporter, luminescence | inhibition, % at 5 µM | 290,000 compounds, 0.23% hits;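 active = inhibition above a per-plate limit of that plate's mean compound inhibition plus 3 SD, cut at about 60% in these data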;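 note: 0% = DMSO wells and 100% = LY294002 at 200 µM; higher means less KLF5 promoter-driven luciferase light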
BaF3 tox: counter-screen for JAK2V617F inhibitors: parental Ba/F3 viability inhibitors; inhibition, % at 5.6 µM; CellTiter-Glo ATP luminescence; 220,000 compounds, 1.1% hits;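 active = inhibition above a per-campaign cutoff, the mean inhibition of all tested compounds plus 3 SD, cut at about 27% in these data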;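 note: 0% = DMSO wells and 100% = JAK Inhibitor I control wells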
aSyn 5UTR inh: 5' untranslated region of α-synuclein, MLPCN primary screen; alpha-synuclein 5'UTR reporter, inhibitor activity; 300,000 compounds, 0.82% hits; inhibition, % (tested at 7.5 µM); in the data active = inhibition above about 60%; inconclusive = no clear call, values can overlap the other calls;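 note: H4 neuroglioblastoma cells stably carrying SNCA 5'UTR luciferase fusion; 0% = DMSO wells and 100% = positive control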
Numbers without * were called inactive; ? = inconclusive; . = no result given.

SMILES	APP transl inh	Ba/F3 V617F tox	IEC-6 cytotox	KLF5 inhibitor	BaF3 tox	aSyn 5UTR inh
COc1ccc2[nH]cc(CCNC(=O)CCC3CCCCC3)c2c1	.	.	-1	-27	.	10
CC(C)(C)c1ccc(Oc2ccc(N)cn2)cc1	.	6	1	4	6	87*
CC(=O)Nc1cccc(NC(=S)Nc2cccc(Cl)c2C)c1	-4	-2	3	-18	90*	-26
Cn1c(=O)c2[nH]c(CNCc3ccccc3Cl)nc2n(C)c1=O	4	3	5	10	5	-7
CC1=NCCN1CCNC(=O)Nc1ccc(C(C)(C)C)cc1	.	0	3	-16	-3	-3
Cc1ccc(NC(=O)Cn2nnc(-c3ccccc3NC(=O)c3cccs3)n2)cc1	-14	0	7	-14	5	67*
CCOC(=O)C1=C(CNCc2ccc(C)cc2)NC(=O)NC1c1ccc(OC)cc1 (centres undefined)	1	52*	16	11	28*	-3
COC(=O)c1ccccc1NC(=O)CSc1nc(-c2ccco2)cc(C(F)(F)F)n1	73*	-1	-2	-11	5	.
Cc1ccc(C)c(OCc2cc(C(=O)N(C)Cc3nccs3)no2)c1	.	.	4	-42	.	-40
CCCN(C(=O)CCSc1ccc(F)cc1)c1c(N)n(Cc2ccccc2)c(=O)[nH]c1=O	.	.	0	0	.	5
COC(=O)c1ccc(NC(=O)CSc2nnc(COc3ccc4c(c3)CCCC4)o2)cc1	-3	-3	-6	7	96*	7
CN(C)Cc1ccccc1Sc1ccc2c(c1)CCCC2	.	.	.	.	.	104*
COc1ccc(-n2c(-c3ccc(Br)cc3)c[n+]3c2CCCCC3)cc1	0	76*	18	-30	64*	2
N=c1n(Cc2ccccc2)c2ccccc2n1CC(O)COc1ccc(Cl)cc1Cl (centres undefined)	-19	3	-2	-11	10	90*
Cc1cc(C)c2nc(NNC(=O)c3ccc(S(=O)(=O)N4CC(C)CC(C)C4)cc3)sc2c1 (centres undefined)	2	-1	-6	2	12	72*
O=C(Nc1nncs1)c1cc2c(s1)CCC2	-40	1	0	-93	8	-132
O=C(Nc1ccc(CN2CCOCC2)cc1)c1cc2ccccn2n1	-86	3	7	-55	1	72*
CC(=O)Nc1cccc(Oc2ncnc3scc(-c4ccc(C(C)C)cc4)c23)c1	2	1	26*	-49	5	48
Cc1cc(Br)ccc1OCC(=O)NNC(=O)c1ccc(NC(=O)C2CC2)cc1	45*	-2	0	5	3	-22
COc1ccc(/C=N/Nc2cc(C)nc3ccc(OC)cc23)c(OC)c1	.	.	-1	-25	.	117*
O=C(Cc1noc2ccccc12)Nc1ccccn1	-33	0	-4	-57	2	-89
COC(=O)CCCCCCCC(=O)Nc1nnc(C(F)(F)F)s1	.	-1	0	-8	2	0
COc1ccc(CCN2CC(C(=O)N(C)C3CCOCC3)CCC2=O)cc1 (centres undefined)	.	.	0	-13	.	-26
O=c1[nH]cnc2c1sc1nc3c(c(-c4ccc(Cl)cc4)c12)CCC3	51*	-1	4	-18	2	35
COc1ccc(NC(=O)Nc2c(O)ccc3ccccc23)cc1	.	.	.	.	.	-5
SMILES	APP transl inh	Ba/F3 V617F tox	IEC-6 cytotox	KLF5 inhibitor	BaF3 tox	aSyn 5UTR inh
CC1CC(NS(=O)(=O)c2cc3c4c(c2)CCN4C(=O)CC3)CC(C)(C)C1 (centres undefined)	.	.	.	.	.	1
O=C1CN(C(=O)COc2cccc(F)c2)c2ccccc2N1	-13	-6	-6	-8	-1	5
CC(C)NC(=O)[C@H]1N2C(=O)c3ccccc3C2SC1(C)C (some centres undefined)	.	.	-4	-8	.	1
CC(NC(=O)C(C)N1CCN(Cc2ccccc2)CC1)c1ccc(F)cc1 (centres undefined)	.	.	-2	-26	.	-5
COc1ccc(OC)c(NC(=O)CSc2nc(=O)n(CCN3CCOCC3)c3c2CCCC3)c1	.	.	.	.	.	9
CCC(=O)Nc1cccc(-c2cc3ccccc3oc2=O)c1	-40	0	7	-26	0	-58
Cc1ccccc1NC(=O)c1cnc2ccccn2c1=O	-104	1	6	-105	5	62*
Nc1nc(Nc2cccc3ccccc23)nc(C2CCCC2=O)n1 (centres undefined)	-6	2	-2	0	3	-10
Cc1c(/N=C(\[O-])Nc2ccc(Br)cc2)sn[n+]1C	.	3	1	-121	1	89*
Cc1nc2ncnn2c(C)c1Cc1cccc(C(F)(F)F)c1	-7	7	8	10	4	12
COc1cccc(CN2CC(C(=O)N(C)CC3CCOCC3)CCC2=O)c1 (centres undefined)	.	.	-3	-30	.	-1
Cc1[nH][nH]c(=O)c1C(c1c(C)[nH][nH]c1=O)c1cn(Cc2ccccc2Cl)c2ccccc12	49*	1	-1	-2	2	9
CCOc1cc(N2CCOCC2)c(OCC)cc1NC(=O)CCS(=O)(=O)c1ccc(Cl)cc1	2	-2	0	-7	1	3
Cc1cc(C)c2sc(NNC(=O)c3ccc(S(=O)(=O)N4CCc5ccccc5C4)cc3)nc2c1	11	-2	1	34	2	77*
CCCCN(CC)CCNC(=O)c1cc2c(-c3ccc(Cl)cc3)nn(C)c2s1	.	.	4	-26	.	79*
CCN(CC)CCNc1nc2c(c(=O)[nH]c(=O)n2C)n1CC(O)COc1ccc(Cl)cc1Cl (centres undefined)	18	3	2	-39	6	3
O=C(Cc1ccccc1)NCc1ccc(-n2cccc2)cc1	1	8	5	-20	5	-21
CC(C)(C)NC(=O)C(c1ccncc1)N(Cc1cccs1)C(=O)Cn1nnc(-c2ccc(F)cc2)n1 (centres undefined)	5	-1	12	-3	3	-19
Cc1cc(S(=O)(=O)NCCCN2CCOCC2)c(Cl)cc1Cl	.	.	0	11	.	1
NS(=O)(=O)c1ccc(Nc2nc(-c3ccc(F)cc3)cs2)cc1	3	1	-5	-25	10	2
CCc1nnc(NC(=O)c2cccc(C(=O)Nc3nnc(CC)s3)n2)s1	85*	3	93*	54	12	66*
COc1ccc(S(=O)(=O)N2CCN(C(c3ccccc3)c3ccccc3)CC2)cc1NC(C)=O	.	.	-3	0	.	-22
CCOc1ccc(-c2nc(CSCC(=O)NCc3ccco3)c(C)o2)cc1	48*	-3	1	18	2	46
Cc1cccc(C)c1Nc1nnc(SCc2cc([N+](=O)[O-])cc3c2OCOC3)s1	48*	-1	0	-31	3	-19
O=c1cc(CN2CCN(c3ccccc3F)CC2)c2cc(O)c(-c3ccccc3)cc2o1	-24	2	5	-18	1	-33
SMILES	APP transl inh	Ba/F3 V617F tox	IEC-6 cytotox	KLF5 inhibitor	BaF3 tox	aSyn 5UTR inh
O=c1cnc2ccccc2n1Cc1ccc(Br)cc1	.	.	10	-37	.	-65
N#C/C(=C/c1ccco1)C(N)=S	.	-2	-19	-7	6	-7
c1ccc(CN2CCC(Nc3nc(-c4ccccc4)nc4ccccc34)CC2)cc1	11	-2	0	-14	4	72*
O=S1(=O)CCOC[C@H](CC2CCCCC2)N1Cc1ccccc1Br	.	.	2	-18	.	11
Cn1c(N2CCOCC2)c(/C=N/OC(=O)c2ccc(F)cc2)c2ccccc21	40	3	-1	-32	1	73*
Cc1cc(N2CCN(Cc3nc(-c4ccc(Cl)cc4)oc3C)CC2)cc(C)n1	.	4	10	-13	-5	-5
COc1ccc(CCn2c(C3CCCCC3)nc3c(c(=O)c4ccccc4n3C)c2=O)cc1	.	0	4	18	4	75*

Assay outcomes as filed in PubChem.
